From PubChem BioAssay come the findings set out here.

Experiment [1] in a line: small molecules captured by biotinylated probe aFSTL3 – biochemical, small-molecule microarray, fluorescence 635/667, stem cell growth factor project, primary screen (AID 1064).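 Also: measures binding of the biotinylated anti-FSTL3 antibody to printed compounds.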 The conditions noted are these: higher = more signal.
The nature of experiment [2]: binders from COS7 lysate, DM2A8 probe, primary screen, torsin A project, cell lysate, small-molecule microarray, fluorescence 635/667 (AID 1065). The conditions noted are these: higher = more signal, COS7 lysate expressing mutant human TOR1A.
The nature of experiment [3]: small molecules captured by biotinylated probe aFGF2 – biochemical, small-molecule microarray, fluorescence 635/667, stem cell growth factor project, primary screen (AID 1067).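 Also: measures binding of biotinylated aFGF2 protein to printed compounds on slides; z-score merges feature fluorescence and signal-to-noise across triplicate slides.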 The conditions noted are these: higher = more signal.
Experiment [4] in a line: small molecules captured by biotinylated probe aFGF10 – biochemical, small-molecule microarray, fluorescence 635/667, stem cell growth factor project, primary screen (AID 1071).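 Also: score merges 667 nm spot intensity and signal to noise from triplicate slides.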 The note with it: higher = more signal.
Experiment [5] has as its target Neurogenic locus notch homolog protein 2 (Homo sapiens) (UniProt Q04721). Put plainly: small molecules binding Notch2 protein – biochemical, small-molecule microarray, 635 nm fluorescence, stem cell growth factors, primary screen (AID 1073). The conditions noted are these: higher = more signal.
Experiment [6] deals with Pro-neuregulin-1, membrane-bound isoform (Homo sapiens) (UniProt Q02297). Description: small molecules binding neuregulin-1 protein – biochemical, small-molecule microarray, fluorescence 635/667, psychiatric disease protein project, primary screen (AID 1075).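 Also: score combines 667 nm spot fluorescence with signal to noise.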 The conditions noted are these: NRG1 binding, 635 nm fluorescence, higher = more signal.
Pro-neuregulin-1, membrane-bound isoform (Homo sapiens), sequence (Q02297 whole entry, looked up, the tested form may be a part, canonical isoform): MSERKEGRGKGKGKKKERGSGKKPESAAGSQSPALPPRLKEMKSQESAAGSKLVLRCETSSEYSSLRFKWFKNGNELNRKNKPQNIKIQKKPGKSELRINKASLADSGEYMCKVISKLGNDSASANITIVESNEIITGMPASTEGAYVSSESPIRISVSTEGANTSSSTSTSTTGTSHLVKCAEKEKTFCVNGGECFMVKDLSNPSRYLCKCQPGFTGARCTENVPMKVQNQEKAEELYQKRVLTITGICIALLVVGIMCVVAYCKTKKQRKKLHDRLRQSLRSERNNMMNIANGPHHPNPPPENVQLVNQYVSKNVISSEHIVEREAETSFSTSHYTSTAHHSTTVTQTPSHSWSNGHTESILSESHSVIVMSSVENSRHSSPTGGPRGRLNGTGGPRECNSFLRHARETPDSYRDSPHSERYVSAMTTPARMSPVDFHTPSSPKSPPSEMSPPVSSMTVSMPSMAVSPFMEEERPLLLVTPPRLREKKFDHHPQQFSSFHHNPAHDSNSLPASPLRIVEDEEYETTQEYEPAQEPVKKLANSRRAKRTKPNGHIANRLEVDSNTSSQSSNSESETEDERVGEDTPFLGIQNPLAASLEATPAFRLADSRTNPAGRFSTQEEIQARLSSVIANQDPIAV
Experiment [7] deals with Neuregulin-1 EGF-like domain. Put plainly: small molecules binding NRG1 EGF domain – biochemical, small-molecule microarray, 635 nm fluorescence, primary screen (AID 1081).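 Also: binding of the protein to compounds printed on small-molecule microarray slides.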 The note with it: higher = more signal.
Experiment [8] in a line: FRG1 expression reporter modulators in myotubes – cell-based, C2C12 myotubes, firefly/Renilla luciferase, luminescence, FRG1 inhibition for FSHD, primary screen (AID 1084). The note with it: FRG1 promoter luciferase, higher = more signal, called active from +8 up or from −8 down.
Experiment [9] is described as follows: small molecules captured by biotinylated probe aFST – biochemical, small-molecule microarray, fluorescence 635/667, stem cell growth factor project, primary screen (AID 1086).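 Also: score merges 667 nm fluorescence with signal-to-noise of each printed compound spot.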 The note with it: higher = more signal.
Experiment [10] is described as follows: binders of probe aHhip on microarray, primary screen, stem cell growth factor project, biochemical, small-molecule microarray, fluorescence 635/667 (AID 1087).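 Also: score merges spot fluorescence at 667nm with spot signal to noise ratio.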 The note with it: higher = more signal.

Molecules are shown by their SMILES. Active and inactive are the calls of the source.

Neurogenic locus notch homolog protein 2 (Homo sapiens), sequence (Q04721 whole entry, looked up, canonical isoform): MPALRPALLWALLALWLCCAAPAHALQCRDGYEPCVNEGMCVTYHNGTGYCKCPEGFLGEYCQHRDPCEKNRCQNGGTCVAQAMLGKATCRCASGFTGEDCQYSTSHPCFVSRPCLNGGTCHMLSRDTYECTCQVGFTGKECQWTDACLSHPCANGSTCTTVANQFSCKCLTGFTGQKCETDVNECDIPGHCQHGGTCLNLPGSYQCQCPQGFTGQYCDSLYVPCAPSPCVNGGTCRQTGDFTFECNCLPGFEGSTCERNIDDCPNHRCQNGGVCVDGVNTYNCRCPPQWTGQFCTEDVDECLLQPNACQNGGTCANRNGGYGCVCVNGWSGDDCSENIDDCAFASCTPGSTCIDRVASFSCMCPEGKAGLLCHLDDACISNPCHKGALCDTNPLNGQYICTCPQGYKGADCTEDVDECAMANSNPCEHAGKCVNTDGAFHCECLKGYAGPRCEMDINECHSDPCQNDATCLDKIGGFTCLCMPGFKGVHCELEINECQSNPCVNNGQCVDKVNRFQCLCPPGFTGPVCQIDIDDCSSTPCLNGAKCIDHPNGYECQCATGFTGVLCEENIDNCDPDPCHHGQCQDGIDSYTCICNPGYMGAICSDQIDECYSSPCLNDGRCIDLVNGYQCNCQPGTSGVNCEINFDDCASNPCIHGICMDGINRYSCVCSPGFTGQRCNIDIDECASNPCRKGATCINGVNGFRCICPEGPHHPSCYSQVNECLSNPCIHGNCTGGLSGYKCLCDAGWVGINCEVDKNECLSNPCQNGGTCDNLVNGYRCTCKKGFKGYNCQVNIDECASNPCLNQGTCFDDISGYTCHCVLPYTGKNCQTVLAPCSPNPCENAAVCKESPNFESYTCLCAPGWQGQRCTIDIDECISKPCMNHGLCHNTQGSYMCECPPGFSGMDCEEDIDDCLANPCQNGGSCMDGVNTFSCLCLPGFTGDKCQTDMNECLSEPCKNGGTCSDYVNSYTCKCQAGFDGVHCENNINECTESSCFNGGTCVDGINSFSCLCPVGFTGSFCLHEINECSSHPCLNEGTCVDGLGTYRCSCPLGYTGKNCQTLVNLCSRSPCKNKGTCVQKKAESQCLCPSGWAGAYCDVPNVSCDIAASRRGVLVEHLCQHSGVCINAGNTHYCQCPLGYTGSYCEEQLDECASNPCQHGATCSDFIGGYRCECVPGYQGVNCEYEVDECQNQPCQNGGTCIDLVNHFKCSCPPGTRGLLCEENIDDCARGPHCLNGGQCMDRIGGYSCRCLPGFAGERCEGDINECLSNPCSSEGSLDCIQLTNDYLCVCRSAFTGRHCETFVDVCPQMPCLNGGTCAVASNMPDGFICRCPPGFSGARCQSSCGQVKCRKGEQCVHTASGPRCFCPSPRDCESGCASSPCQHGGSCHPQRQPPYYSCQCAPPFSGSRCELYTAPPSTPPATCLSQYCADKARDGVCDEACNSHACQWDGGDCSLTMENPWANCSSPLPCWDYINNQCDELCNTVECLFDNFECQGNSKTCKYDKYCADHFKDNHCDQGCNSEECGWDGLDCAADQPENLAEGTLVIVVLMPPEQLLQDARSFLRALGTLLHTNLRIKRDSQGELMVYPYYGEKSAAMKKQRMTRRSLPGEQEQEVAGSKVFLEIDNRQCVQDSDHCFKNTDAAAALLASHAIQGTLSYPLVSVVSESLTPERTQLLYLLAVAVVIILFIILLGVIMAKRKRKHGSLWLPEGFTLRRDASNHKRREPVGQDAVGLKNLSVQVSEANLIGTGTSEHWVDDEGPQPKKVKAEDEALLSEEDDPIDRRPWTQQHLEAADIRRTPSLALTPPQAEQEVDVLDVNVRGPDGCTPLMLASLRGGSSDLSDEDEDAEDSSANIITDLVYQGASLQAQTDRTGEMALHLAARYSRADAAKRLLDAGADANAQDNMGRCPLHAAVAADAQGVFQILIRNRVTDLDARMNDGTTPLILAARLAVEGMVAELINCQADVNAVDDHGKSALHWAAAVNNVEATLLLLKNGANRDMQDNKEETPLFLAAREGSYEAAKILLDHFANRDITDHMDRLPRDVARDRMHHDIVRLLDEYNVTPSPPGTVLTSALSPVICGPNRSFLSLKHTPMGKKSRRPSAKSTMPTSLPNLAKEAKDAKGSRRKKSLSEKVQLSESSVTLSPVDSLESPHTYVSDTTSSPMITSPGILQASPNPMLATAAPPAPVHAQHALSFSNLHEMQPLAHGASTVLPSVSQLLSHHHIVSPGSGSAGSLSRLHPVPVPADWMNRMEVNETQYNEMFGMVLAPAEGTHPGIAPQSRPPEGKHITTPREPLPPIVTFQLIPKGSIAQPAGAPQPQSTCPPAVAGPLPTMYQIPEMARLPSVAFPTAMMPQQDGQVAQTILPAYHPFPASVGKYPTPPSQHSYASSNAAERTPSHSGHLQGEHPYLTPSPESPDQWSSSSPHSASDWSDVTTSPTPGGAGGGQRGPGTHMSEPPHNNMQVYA

On to `C=CCNC(=O)[C@H]1[C@@H]2C(=O)O[C@@H](c3ccccc3)[C@@H](c3ccccc3)N2[C@@H](c2ccc(OCCO)cc2)[C@]12C(=O)Nc1ccc(C#Cc3ccc(OC)cc3)cc12`, for which the composite z-score in experiment [1] was -0.179; in experiment [2] it was 0.897; in [3], 0.0566; in experiment [4], 0.705; in experiment [5] it was 1.46; in experiment [6] it was 1.52. Also, the results for the composite z-score in [7], in experiment [9] and in experiment [10] were 1.22, 0.624 and 0.289, respectively. Also, the z-score in [8] is 0.744 (inactive).
For `COC(=O)C1=CC(CCCO)=CC(c2ccc(CN3CCCC3)cc2)N(C)C=C1C(=O)OC` (stereo not given), the composite z-score was found to be 0.114 in experiment [1]; 1.34 in experiment [2]; 0.0755 in experiment [3]; 1.21 in [4]; 1.13 in experiment [5]; 1.93 in experiment [6]. Also, the composite z-score is 1.18 in [7], 0.989 in experiment [9] and -0.219 in experiment [10]. For the same molecule, the z-score in experiment [8] was 0.48 (inactive).
As for `CN1C(=O)C2C=CC(C(O)c3cccs3)N(N(c3ccccc3)c3ccccc3)C2C1=O` (stereo not given), the composite z-score in experiment [1] is -0.128; in experiment [2], -0.493; in [3] it was 0.0472; in experiment [4], 0.272; in experiment [5] it was 1.1; in experiment [6], 1.19. In addition, the composite z-score in experiment [7] was 1.21; in [9], 0.379; in experiment [10], -0.0645. The z-score in [8] is -0.179 (inactive).
In the case of `COC(=O)[C@@]1(Cc2ccc(OC)cc2)[C@H]2c3cc(C(=O)N(C)C)n(Cc4c(CO)[nH]cc(C)c4=O)c3C[C@H]2CN1C(=O)c1ccccc1`, the composite z-score was 0.466 in experiment [1]; 0.249 in experiment [2]; -0.015 in experiment [3]; -0.112 in [4]; 1.56 in experiment [5]; 2.09 in experiment [6]. In addition, the composite z-score is 1.37 in experiment [7], 1.47 in experiment [9] and 1.81 in [10]. In addition, in [8], the z-score was 2.07 (inactive).
`COC(=O)c1c2oc(c1C(=O)OC)C(=O)N[C@H](Cc1ccccc1)Cn1cc(nn1)C1(CCCCC1)NC(=O)N[C@H](CO)CC2`: the composite z-score in experiment [1] was -0.194; in [2] it was 0.112; in [3], -0.0561; in experiment [4], 0.399; in experiment [5] it was -0.0222; in experiment [6] it was 0.657. Also, the results for the composite z-score in experiment [7], in experiment [9] and in experiment [10] were 0.647, -0.259 and -0.0102, respectively. For the same molecule, the z-score in experiment [8] is -1.12 (inactive).
Regarding `CC1CC/C=C\[C@H]2OC34C=CCN(C(C)C)C(=O)[C@H]3N(C(C)CO)C(=O)[C@@H]4C2C(=O)O1` (stereo not given in full), the composite z-score in [1] is -0.213; in experiment [2] it was 0.104; in experiment [3] it was -0.129; in experiment [4], -0.19; in experiment [5], -0.0047; in experiment [6], -0.43. The values for the composite z-score in experiment [7], in experiment [9] and in experiment [10] were 0.238, -0.088 and -0.137, respectively. Further, in experiment [8], the z-score was -0.658 (inactive).
`CC1CC/C=C\[C@H]2OC34C=CCN(CCN5CCOCC5)C(=O)[C@H]3N(C(CO)C(C)C)C(=O)[C@@H]4C2C(=O)O1` (stereo not given in full): the composite z-score in [1] was -0.0695; in experiment [2] it was 0.949; in experiment [3], -0.133; in [4], -0.528; in experiment [5], -0.916; in experiment [6], 1.77. For the same molecule, the values for the composite z-score in experiment [7], in [9] and in experiment [10] were 0.907, -0.249 and -0.069, respectively. Also, in experiment [8], the z-score was -0.363 (inactive).
Regarding `O=C1C2C=CC(C(O)C3CC=CCC3)N(Nc3ccc([N+](=O)[O-])cc3)C2C(=O)N1c1ccccc1` (stereo not given), the composite z-score stood at 1.47 in experiment [1]; 1.28 in experiment [2]; 0.428 in experiment [3]; 1.14 in experiment [4]; 1.54 in [5]; 1.61 in experiment [6]. For the same molecule, the figures for the composite z-score in experiment [7], in experiment [9] and in [10] were 1.26, 2.28 and 0.0729, respectively. Besides, the z-score in [8] is -1.06 (inactive).
Regarding `CN(C)CCCCNC(=O)[C@H]1C[C@H]2C(=O)N[C@@H](CCCCN(C)C)C(=O)N2[C@H]1c1ccc(O)cc1`, the composite z-score in [1] is -0.162; in experiment [2], 0.857; in experiment [3], -0.215; in experiment [4], 0.301; in experiment [5] it was -0.0742; in [6] it was -0.121. Besides, the composite z-score in [7] is 0.763; in [9], -0.349; in experiment [10] it was -0.16. The z-score in [8] was -0.354 (inactive).
Regarding `O=C(c1ccccc1)N1Cc2ccccc2C[C@@]2(N=C(c3ccc(OCCCO)cc3)O[C@H]2c2ccccc2)C1=O`, the composite z-score is -0.302 in [1]; 0.564 in experiment [2]; -0.0538 in experiment [3]; 0.458 in [4]; 1.13 in experiment [5]; 1.05 in experiment [6]. Besides, the composite z-score is 1.21 in experiment [7], 0.229 in experiment [9] and 0.201 in experiment [10]. The z-score in [8] was -3.39 (inactive).
For the molecule `[N-]=[N+]=NCc1ccccc1C[C@@]1(C(N)=O)N=C(c2ccc(OCCCO)cc2)O[C@@H]1c1ccccc1N=[N+]=[N-]`, the composite z-score in experiment [1] was -0.459; in experiment [2], -0.0227; in experiment [3], 0.0131; in experiment [4] it was 1.15; in [5], 1.43; in experiment [6], 1.38. The composite z-score in experiment [7] was found to be 1.07; in experiment [9], 0.926; in experiment [10] it was 0.0722. Moreover, the z-score in [8] is -0.739 (inactive).
`Cc1ccc(N2C(=O)c3ccccc3[C@@H](C(=O)NCCN3CCOCC3)[C@@H]2c2ccc(CO)cc2)nc1`: the composite z-score in experiment [1] is 1.02; in experiment [2], -1.48; in experiment [3], -0.116; in experiment [4], -0.319; in experiment [5], -1.34; in experiment [6], 0.209. The composite z-score was -0.297 in experiment [7], -0.58 in experiment [9] and -0.249 in experiment [10]. Also, the z-score in experiment [8] is 0.169 (inactive).
With `CC[C@@H](O[Si](C#C[Si](C(C)C)(C(C)C)C(C)C)(C(C)C)C(C)C)c1cn(Cc2cccc(Cl)c2)nn1`, the composite z-score in experiment [1] is -0.385; in experiment [2] it was 0.6; in [3], -0.0594; in [4], 0.238; in experiment [5], 0.863; in experiment [6], -0.019. The composite z-score is 0.69 in experiment [7], 0.197 in [9] and -0.0003 in experiment [10]. The z-score in experiment [8] is -0.0554 (inactive).
For the molecule `CC[C@H]1C2=C3C(CC[C@H]4C(OCc5ccc(F)cc5C(F)(F)F)OC[C@](C)([C@@H]34)N(C(=O)OC(C)(C)C)C2)C(COC(C)=O)C1COC(C)=O` (stereo not given in full), the composite z-score was -0.187 in experiment [1]; -0.25 in [2]; 0.0311 in [3]; 0.54 in experiment [4]; 1.54 in experiment [5]; 1 in experiment [6]. Besides, the figures for the composite z-score in experiment [7], in experiment [9] and in experiment [10] were 1.2, 1.43 and 0.104, respectively. Moreover, the z-score in experiment [8] is 1.48 (inactive).
As to `COCCCNC(=O)[C@@]1(Cc2ccccc2I)c2ccccc2C(=O)N(C2CCCCC2)[C@H]1c1ccc(CO)cc1`, the composite z-score in experiment [1] was -0.101; in [2], 0.346; in [3] it was -0.0064; in [4], 0.527; in experiment [5] it was 0.452; in experiment [6] it was 0.857. Besides, the composite z-score in [7] is 1.35; in experiment [9] it was -0.729; in [10], -0.0994. In [8], the z-score was -4.02 (inactive).
As to `O=C1O[C@@H](c2ccccc2)[C@@H](c2ccccc2)N2[C@@H](c3ccc(OCCO)cc3)[C@]3(C(=O)Nc4ccc(C#CC5=CCCCC5)cc43)[C@@H](C(=O)Nc3nc4ccccc4s3)[C@H]12`, the composite z-score in [1] is -0.574; in experiment [2], 0.0484; in experiment [3], -0.357; in experiment [4] it was 0.3; in [5], 0.91; in experiment [6], 0.744. In addition, the composite z-score in experiment [7] was 0.651; in [9], -1.06; in [10], -1.07. Moreover, the z-score in experiment [8] is 4.67 (inactive).
Regarding `CC(C)(C)OC(=O)CC[C@]1(C(=O)N2CCOCC2)COC(c2ccc(OCCCO)cc2)=N1`, the composite z-score was -0.77 in [1]; 0.667 in experiment [2]; 0.0476 in experiment [3]; 0.0767 in experiment [4]; 0.498 in experiment [5]; 1.6 in [6]. The composite z-score in experiment [7] is 1.32; in experiment [9] it was 0.163; in experiment [10], -0.0275. In addition, the z-score in [8] was -0.462 (inactive).
